From the supplement of paper PMC7411054
Structures can show the parent of a compound that is named as a salt.

Assays:
Assay in all cases: lowest phenotypically active concentration; higher = less potent
Details in all cases: treatment time: 24 h
HepG2-CANX-COX4 = system: HepG2-CANX-COX4
In short: (§1)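 The reporter lines, fifteen in total and built by gene editing in A549, HepG2 and WPMY1 cells, used BFP for segmentation alongside GFP and RFP/FusionRed markers. Each was treated at 0.3, 1, 3 or 9 µM for 24 h in four wells and then imaged live, with live-cell features normalised to solvent control wells. Deviation meant ≥3 of 4 wells beyond the 95th percentile of control Euclidean distances; reproducibility meant a median replicate Pearson correlation above the 95th percentile of non-replicates. Only conditions meeting both were scored as phenotypically active.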

HepG2-GM130-SQSTM1 = system: HepG2-GM130-SQSTM1
In short: as §1

HepG2-TP53BP1-CLTA = system: HepG2-TP53BP1-CLTA
In short: as §1

HepG2-TUBA1B-RELA = system: HepG2-TUBA1B-RELA
In short: as §1

WPMY1-ACTB-RAB5A = system: WPMY1-ACTB-RAB5A
In short: as §1

WPMY1-CANX-COX4 = system: WPMY1-CANX-COX4
In short: as §1

WPMY1-TP53BP1-CLTA = system: WPMY1-TP53BP1-CLTA
In short: as §1

WPMY1-TUBA1B-RELA = system: WPMY1-TUBA1B-RELA
In short: as §1

A549-TP53BP1-CLTA = system: A549-TP53BP1-CLTA
In short: as §1

Compound | lowest phenotypically active concentration (HepG2-CANX-COX4) [µM] | lowest phenotypically active concentration (HepG2-GM130-SQSTM1) [µM] | lowest phenotypically active concentration (HepG2-TP53BP1-CLTA) [µM] | lowest phenotypically active concentration (HepG2-TUBA1B-RELA) [µM] | lowest phenotypically active concentration (WPMY1-ACTB-RAB5A) [µM] | lowest phenotypically active concentration (WPMY1-CANX-COX4) [µM] | lowest phenotypically active concentration (WPMY1-TP53BP1-CLTA) [µM] | lowest phenotypically active concentration (WPMY1-TUBA1B-RELA) [µM] | lowest phenotypically active concentration (A549-TP53BP1-CLTA) [µM]
N#Cc1cccc(-c2c[nH]c3ncnc(N4CCOCC4)c23)c1 | 3 | 3 | 3 | 1 | 9 | 9 | 3 | – | –
COc1ccc(Cl)cc1NC(=O)Nc1cc(C)nc2ccccc12 | 1 | 3 | 3 | 3 | – | – | – | – | –
Clc1ccc2c(c1)C(N1CCNCC1)=Nc1ccccc1O2 [amoxapine] | – | 9 | – | 3 | 9 | – | – | 9 | –
O=c1cc(N2CCOCC2)oc2c(-c3cccc4c3sc3ccccc34)cccc12 | 3 | 1 | 1 | 1 | 1 | 1 | 3 | 9 | –
O=C1Cc2cc(CCN3CCN(c4nsc5ccccc45)CC3)c(Cl)cc2N1 [ziprasidone] | – | 3 | 9 | 3 | – | – | – | – | –
CCN(CCO)CCCC(C)Nc1ccnc2cc(Cl)ccc12 (centres undefined) [hydroxychloroquine] | – | 9 | – | 9 | 9 | 9 | – | 9 | –
CCSc1ccc2c(c1)N(CCCN1CCN(C)CC1)c1ccccc1S2 [thiethylperazine] | – | 9 | – | 9 | 9 | 9 | 9 | 9 | –
O=C(Nc1nc2cc(C(F)(F)F)cc(NC3CC3)n2n1)c1cccnc1 | 3 | – | 9 | 9 | 3 | 9 | 3 | – | –
CN1CCC(CN2c3ccccc3Sc3ccccc32)C1 (centres undefined) [methdilazine] | – | 9 | 9 | 9 | 9 | 9 | 9 | 9 | –
O[C@H](CNC[C@H](O)[C@@H]1CCc2cc(F)ccc2O1)[C@@H]1CCc2cc(F)ccc2O1 [nebivolol] | – | – | 9 | 3 | 3 | 9 | 9 | 3 | –
CCCc1cc(C)n(C)c(=O)c1CN(C)C(=O)c1cc(-c2ccc(N3CCN(C(C)C)CC3)nc2)cc2c1cnn2C(C)C | – | 3 | 3 | – | 3 | 3 | 9 | 9 | –
CC(CN(C)C)CN1c2ccccc2CCc2ccccc21 (centres undefined) [trimipramine] | – | – | – | 9 | 9 | 9 | – | – | –
Fc1ccc([C@@H]2CCNC[C@H]2COc2ccc3c(c2)OCO3)cc1 [paroxetine] | – | 9 | 9 | 3 | 9 | 9 | 9 | 9 | –
Cc1cc2nc(NCCCO)n(CC(=O)c3cc(C(C)(C)C)c(O)c(C(C)(C)C)c3)c2cc1C | – | – | – | 9 | – | – | – | – | –
COCCCC/C(=N/OCCN)c1ccc(C(F)(F)F)cc1 [fluvoxamine] | – | – | 9 | 9 | 9 | – | – | – | –
CC1=C(/C=C/C(C)=C\C=C\C(C)=C\C(=O)O)C(C)(C)CCC1 [tretinoin] | ≤ 0.3 | 9 | – | – | 1 | 1 | 1 | 3 | –

Compound | lowest phenotypically active concentration (HepG2-CANX-COX4) [µM] | lowest phenotypically active concentration (HepG2-GM130-SQSTM1) [µM] | lowest phenotypically active concentration (HepG2-TP53BP1-CLTA) [µM] | lowest phenotypically active concentration (HepG2-TUBA1B-RELA) [µM] | lowest phenotypically active concentration (WPMY1-ACTB-RAB5A) [µM] | lowest phenotypically active concentration (WPMY1-CANX-COX4) [µM] | lowest phenotypically active concentration (WPMY1-TP53BP1-CLTA) [µM] | lowest phenotypically active concentration (WPMY1-TUBA1B-RELA) [µM] | lowest phenotypically active concentration (A549-TP53BP1-CLTA) [µM]
CC(CN1c2ccccc2Sc2ccccc21)N(C)C (centres undefined) [promethazine] | – | 9 | 9 | 9 | 9 | – | 9 | 9 | –
CN(C)CC(O)Cn1c2ccc(Br)cc2c2cc(Br)ccc21 (centres undefined) [Wiskostatin] | 9 | 3 | 3 | 3 | 3 | 3 | 9 | 3 | –
Cc1cc(CS(=O)(=O)c2ccccc2)cc(OCc2ccc(CN3CCC[C@@H]3CO)cc2)c1 [PF 543 hydrochloride] | – | 9 | 9 | – | 9 | – | – | – | –
CC[C@H](CO)Nc1nc(Nc2cccc(-c3ccccn3)c2)c2ncn(C(C)C)c2n1 [(R)-DRF053 dihydrochloride] | – | 9 | 9 | 9 | – | 9 | – | 9 | –
O=C(Nc1ccncc1)c1cc([N+](=O)[O-])ccc1Cl | 3 | 9 | 9 | 9 | – | 9 | – | 9 | 9
Cc1ccc(NC(=O)c2cccc(C(C)(C)C#N)c2)cc1Nc1ccc2ncn(C)c(=O)c2c1 | ≤ 0.3 | ≤ 0.3 | ≤ 0.3 | ≤ 0.3 | 3 | 9 | 9 | – | 1
COc1cc(OC)c2c(=O)[nH]c(-c3cc(C)c(OCCO)c(C)c3)nc2c1 [apabetalone] | 9 | 9 | – | – | – | – | 9 | 9 | –
Fc1ccccc1Nc1nc2nonc2nc1Nc1ccccc1F | – | – | 9 | 9 | 9 | 9 | – | – | –
N#Cc1ccc2ncnc(NCCc3ccccc3)c2c1 [Senexin A] | 9 | – | – | – | 1 | 3 | – | 3 | –
CN1c2ccc([N+](=O)[O-])cc2N=C(c2ccc(C(=O)O)cc2)c2cc3c(cc21)C(C)(C)CCC3(C)C | – | – | – | 9 | – | – | – | – | –
COc1cc2nccc(Oc3ccc(NC(=O)C4(C(=O)Nc5ccc(F)cc5)CC4)cc3)c2cc1OC | – | – | – | – | 3 | – | – | – | –
Nc1ncnc2c1c(-c1ccc(Oc3ccccc3)cc1)nn2C1CCCC1 | – | – | – | – | – | – | 3 | – | –
CC(C)(C)c1ccc(C(O)CCCN2CCC(C(O)(c3ccccc3)c3ccccc3)CC2)cc1 (centres undefined) [terfenadine] | – | – | – | 1 | – | – | – | 3 | –
Nc1cc(N)c(N)cc1N [FAK Inhibitor 14] | – | – | 9 | 3 | 3 | 9 | 9 | 1 | –
O=C(Nc1ccc(CN2CCOCC2)cc1)c1ccc(-c2cccc(Cl)c2)o1 | – | – | – | 9 | – | – | – | – | –
CC1CNCCN1S(=O)(=O)c1cccc2cnccc12 (centres undefined) [H-7 dihydrochloride] | 9 | 9 | – | 9 | 9 | 9 | – | 9 | –
